We go through one sequence from publication PMC7862700, “An all-to-all approach to the identification of sequence-specific readers for epigenetic DNA modifications on cytosine”.

Experiment in all cases: DAPPL (digital affinity profiling via proximity ligation, sequencing); 10 mM Tris-HCl pH 7.5, 50 mM NaCl, 1 mM DTT, 4% glycerol, room temperature, 30 min; GST-TFs on glutathione beads, 16-mer random dsDNA library, 0.1% formaldehyde crosslink after washing; high values mean tight binding
What all share (settings): protein: recombinant; tags: N-terminal GST; dsDNA, one strand shown

One assay deals with T1, FLI1 (Homo sapiens, UniProt Q01543 1-452).
T1 sequence: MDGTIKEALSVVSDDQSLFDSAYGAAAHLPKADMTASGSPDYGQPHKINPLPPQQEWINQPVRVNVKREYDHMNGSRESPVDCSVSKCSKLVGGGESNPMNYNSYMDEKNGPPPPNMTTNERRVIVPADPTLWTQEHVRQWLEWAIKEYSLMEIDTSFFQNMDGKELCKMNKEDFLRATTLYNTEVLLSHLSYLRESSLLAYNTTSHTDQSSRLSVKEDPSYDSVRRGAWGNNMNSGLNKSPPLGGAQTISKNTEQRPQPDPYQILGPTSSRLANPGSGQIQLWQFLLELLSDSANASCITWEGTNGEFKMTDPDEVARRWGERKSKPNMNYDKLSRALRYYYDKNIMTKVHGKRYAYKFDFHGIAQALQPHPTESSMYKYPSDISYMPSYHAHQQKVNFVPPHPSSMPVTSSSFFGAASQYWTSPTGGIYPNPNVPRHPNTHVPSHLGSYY
In outline: (§1)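 Human transcription factors fused to GST were expressed in yeast, captured on glutathione beads, given DNA barcodes and pooled with a GST-only negative control. Pools were incubated with 200 nmole of a 16-mer random double-stranded DNA library in Tris/NaCl/DTT/glycerol buffer at room temperature for 30 min. They were then washed, crosslinked with 0.1% formaldehyde, proximity-ligated (BsaI/T4 ligase, 1 h, 37 °C), PCR-amplified and sequenced on an Illumina NextSeq500. Binding signal is each 6-mer's read frequency for a factor divided by its frequency for the GST control.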

In the next assay the target is T2, ELK1 (Homo sapiens, UniProt P19419 1-428).
T2 sequence: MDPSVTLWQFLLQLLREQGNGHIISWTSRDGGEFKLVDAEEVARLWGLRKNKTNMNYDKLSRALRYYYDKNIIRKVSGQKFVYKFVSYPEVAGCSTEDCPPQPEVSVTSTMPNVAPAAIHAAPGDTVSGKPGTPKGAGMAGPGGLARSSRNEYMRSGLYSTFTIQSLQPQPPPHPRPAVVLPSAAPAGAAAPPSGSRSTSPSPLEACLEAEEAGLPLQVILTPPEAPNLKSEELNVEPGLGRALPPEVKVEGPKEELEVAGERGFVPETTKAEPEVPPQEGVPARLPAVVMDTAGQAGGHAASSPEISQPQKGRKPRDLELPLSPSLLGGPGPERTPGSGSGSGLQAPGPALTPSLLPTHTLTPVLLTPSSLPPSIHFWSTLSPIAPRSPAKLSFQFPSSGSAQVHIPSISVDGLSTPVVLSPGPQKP
In outline: as §1

For a further assay, the target named is T3, GABPA (Homo sapiens, UniProt Q06546 1-454).
T3 sequence: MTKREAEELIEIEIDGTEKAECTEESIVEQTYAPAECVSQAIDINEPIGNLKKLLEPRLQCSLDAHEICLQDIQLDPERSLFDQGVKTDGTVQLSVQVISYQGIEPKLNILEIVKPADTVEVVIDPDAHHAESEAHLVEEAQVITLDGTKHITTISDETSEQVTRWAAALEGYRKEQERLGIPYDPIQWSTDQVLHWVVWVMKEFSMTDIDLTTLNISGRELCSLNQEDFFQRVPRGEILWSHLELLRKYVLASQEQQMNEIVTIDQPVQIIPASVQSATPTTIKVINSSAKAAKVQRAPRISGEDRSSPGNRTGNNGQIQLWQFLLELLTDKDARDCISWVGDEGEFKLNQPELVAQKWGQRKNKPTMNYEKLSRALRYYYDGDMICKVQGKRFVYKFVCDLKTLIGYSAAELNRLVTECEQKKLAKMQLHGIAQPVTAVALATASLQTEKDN
In outline: as §1

In another assay the target is T4, ERG (Homo sapiens, UniProt P11308 1-479).
T4 sequence: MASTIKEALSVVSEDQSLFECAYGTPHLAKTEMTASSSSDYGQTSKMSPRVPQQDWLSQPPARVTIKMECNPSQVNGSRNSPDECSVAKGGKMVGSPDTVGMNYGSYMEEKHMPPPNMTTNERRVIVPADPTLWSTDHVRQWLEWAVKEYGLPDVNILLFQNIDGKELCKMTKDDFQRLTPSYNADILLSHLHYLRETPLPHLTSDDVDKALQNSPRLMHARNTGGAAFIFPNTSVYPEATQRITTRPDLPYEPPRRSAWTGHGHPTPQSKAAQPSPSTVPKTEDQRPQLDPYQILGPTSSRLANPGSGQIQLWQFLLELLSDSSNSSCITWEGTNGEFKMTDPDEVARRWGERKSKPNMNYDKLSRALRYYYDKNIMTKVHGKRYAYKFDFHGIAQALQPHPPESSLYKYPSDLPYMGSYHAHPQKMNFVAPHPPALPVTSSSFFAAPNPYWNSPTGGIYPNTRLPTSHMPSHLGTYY
The method, boiled down:
as §1

A further assay deals with ELF1 (Homo sapiens, UniProt P32519 1-619). In outline: as §1
Sequence of ELF1 (P32519 whole entry): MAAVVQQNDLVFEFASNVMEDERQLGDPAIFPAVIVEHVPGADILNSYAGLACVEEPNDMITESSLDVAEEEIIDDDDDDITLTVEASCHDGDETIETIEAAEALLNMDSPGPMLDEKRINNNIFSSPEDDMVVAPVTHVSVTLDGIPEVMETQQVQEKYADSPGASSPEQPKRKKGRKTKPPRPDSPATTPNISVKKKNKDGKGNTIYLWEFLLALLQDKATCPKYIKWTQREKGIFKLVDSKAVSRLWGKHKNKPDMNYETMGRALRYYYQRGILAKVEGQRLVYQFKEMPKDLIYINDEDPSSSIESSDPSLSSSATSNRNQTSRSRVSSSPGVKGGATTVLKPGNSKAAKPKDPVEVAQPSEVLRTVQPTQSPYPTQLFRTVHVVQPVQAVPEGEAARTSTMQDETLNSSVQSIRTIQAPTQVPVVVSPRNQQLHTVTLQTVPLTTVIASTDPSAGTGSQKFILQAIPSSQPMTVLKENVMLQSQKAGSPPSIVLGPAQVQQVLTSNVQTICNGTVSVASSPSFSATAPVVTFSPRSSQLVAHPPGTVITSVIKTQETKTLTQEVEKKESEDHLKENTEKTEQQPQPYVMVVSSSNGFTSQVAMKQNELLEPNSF
The target of another assay is T5, EHF (Homo sapiens, UniProt Q9NZC4 1-300).
T5 sequence: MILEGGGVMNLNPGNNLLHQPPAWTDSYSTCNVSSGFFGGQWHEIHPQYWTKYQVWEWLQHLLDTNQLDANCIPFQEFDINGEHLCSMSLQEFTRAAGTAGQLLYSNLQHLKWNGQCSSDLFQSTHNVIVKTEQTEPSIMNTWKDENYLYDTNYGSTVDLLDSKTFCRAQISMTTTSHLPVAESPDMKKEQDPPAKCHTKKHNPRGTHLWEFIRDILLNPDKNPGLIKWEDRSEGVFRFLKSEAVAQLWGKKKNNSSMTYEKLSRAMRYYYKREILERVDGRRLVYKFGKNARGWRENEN
In outline:
as §1

A further assay deals with SPIB (Homo sapiens, UniProt Q01892 1-262). The method, boiled down:
as §1

A further assay deals with T6, ELK3 (Homo sapiens, UniProt P41970 1-407).
T6 sequence: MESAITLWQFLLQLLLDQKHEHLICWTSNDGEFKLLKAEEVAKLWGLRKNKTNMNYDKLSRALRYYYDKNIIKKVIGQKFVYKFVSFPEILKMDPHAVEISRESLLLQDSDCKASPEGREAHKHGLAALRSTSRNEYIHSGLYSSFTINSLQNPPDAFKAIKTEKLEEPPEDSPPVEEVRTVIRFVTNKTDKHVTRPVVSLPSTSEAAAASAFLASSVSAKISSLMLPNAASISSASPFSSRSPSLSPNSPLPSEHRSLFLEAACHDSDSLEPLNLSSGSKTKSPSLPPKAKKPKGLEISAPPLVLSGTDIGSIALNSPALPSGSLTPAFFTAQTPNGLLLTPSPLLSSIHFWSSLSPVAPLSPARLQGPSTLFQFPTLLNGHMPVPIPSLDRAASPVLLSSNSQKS
The method, boiled down: as §1

The target in the next assay is T7, SPIC (Homo sapiens, UniProt Q8N5J4 1-248).
T7 sequence: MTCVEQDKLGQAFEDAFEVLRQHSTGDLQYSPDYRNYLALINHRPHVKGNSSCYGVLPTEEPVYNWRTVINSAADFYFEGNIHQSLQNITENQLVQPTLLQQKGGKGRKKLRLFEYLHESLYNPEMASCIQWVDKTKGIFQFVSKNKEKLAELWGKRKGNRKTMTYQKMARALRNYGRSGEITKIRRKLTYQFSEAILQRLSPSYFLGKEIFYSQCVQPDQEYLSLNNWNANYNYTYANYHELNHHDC
The method, boiled down: as §1

Sequence of SPIB (Q01892 whole entry): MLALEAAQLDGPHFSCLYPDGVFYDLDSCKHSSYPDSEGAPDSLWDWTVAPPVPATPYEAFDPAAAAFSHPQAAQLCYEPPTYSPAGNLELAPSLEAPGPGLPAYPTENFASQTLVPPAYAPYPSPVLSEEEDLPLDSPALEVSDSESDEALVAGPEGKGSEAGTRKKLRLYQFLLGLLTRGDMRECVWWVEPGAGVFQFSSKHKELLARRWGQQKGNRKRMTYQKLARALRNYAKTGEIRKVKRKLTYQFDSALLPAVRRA

In the case of TACAGC, the binding signal was 1.06 fold enrichment (6-mer frequency, TF over GST control) in the assay with FLI1; 1.01 fold enrichment (6-mer frequency, TF over GST control) with ELK1; 1.07 fold enrichment (6-mer frequency, TF over GST control) with GABPA; 1.06 fold enrichment (6-mer frequency, TF over GST control) in the assay with ERG; 1.13 fold enrichment (6-mer frequency, TF over GST control) with ELF1; 1.06 fold enrichment (6-mer frequency, TF over GST control) with EHF. The binding signal was 1.04 fold enrichment (6-mer frequency, TF over GST control) with SPIB; 1.06 fold enrichment (6-mer frequency, TF over GST control) with ELK3; 1.02 fold enrichment (6-mer frequency, TF over GST control) with SPIC.
